Assay results: the supplement of paper PMC4954754
± gives the uncertainty stated by the source.

System: HEK293T-Rex XBP1-RLuc
Assay: XBP1-RLuc splicing reporter activation, triplicate, relative to 500 nM thapsigargin (% of thapsigargin); higher = stronger IRE1/XBP1s reporter activation
Conditions: 6.8 µM; 18 h; screen: confirmation
Protocol: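 HEK293T-Rex cells stably expressing the ERSE-firefly luciferase (BiP promoter, ATF6-preferring) or XBP1-splicing Renilla luciferase (IRE1/XBP1s) reporter, 1536-well plates, compound at 6.8 µM for 18 hr at 37 °C; luminescence read […] and expressed as % activation = 100*(compound - median DMSO)/(median 500 nM thapsigargin - median DMSO). Primary screen was single-pass; confirmation screen in triplicate (mean ± SD).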

| Compound | XBP1-RLuc splicing reporter activation |
| --- | --- |
| Cc1ccn2cc(-c3ccc(O)c(O)c3)nc2c1 | 17.8 ± 5 |
| O=c1[nH]c(/C=C2\C=Nc3ccccc32)c(O)n1-c1cccc(Cl)c1 | 47.9 ± 7.7 |
| O=C(/C=C/c1ccccc1)Nc1ccc(Br)cn1 | 0.069 ± 1.1 |
| OCCNc1nc(Nc2ccc(Cl)c(Cl)c2)nc2ccccc12 | 42.7 ± 1.8 |
| O=C(COC(=O)c1cc(O)c(O)c(O)c1)Nc1ccc(Br)cc1F | 20.18 ± 0.15 |
| Oc1cccc(/C=N/Nc2ccc(Cl)nn2)c1O | 19 ± 1.9 |
| Nc1ccc2nc(-c3ccc(Br)cc3)[nH]c2c1 | 12.5 ± 2 |
| O=C(N/N=C/c1cccc2ccccc12)c1ccc2c(c1)OCO2 | 5.9 ± 3.2 |
| Cc1cc2nc(-c3ccc(SCC#N)nc3)[nH]c2cc1C | 2.7 ± 0.91 |
| COc1ccc2oc(=Nc3cc(F)ccc3F)c(C(N)=O)cc2c1 | 4.22 ± 1 |
| CCOc1ccc(NC(=O)c2ccc3c(c2)OCO3)c([N+](=O)[O-])c1 | -0.432 ± 2.4 |
| Cc1ccc(O)c(N=CC2=C(O)c3ccccc3C2=O)c1 | 24.1 ± 1.3 |
| O=C(COC(=O)c1ccc(O)c(O)c1)Nc1nc(-c2ccccc2)cs1 | 18.6 ± 3.9 |
| O=C(/C=C/c1ccccc1)Nc1ccc(Cl)cn1 | 1.96 ± 0.26 |
| N#Cc1c(NC(=O)c2cnccn2)sc2c1CCCC2 | 2.98 ± 3.5 |
| COc1ccc(/C=C(\C#N)c2nc3ccccc3n2C)cc1 | -0.499 ± 0.016 |
| N#Cc1ccc(-c2cccs2)nc1SCc1ccccn1 | 0.766 ± 2.5 |
| C=CCn1c(N2CCC(C(=O)NCCc3ccc(O)c(O)c3)CC2)nc2ccccc21 | 33.9 ± 2 |
| O=C(N/N=C\c1ccccc1[N+](=O)[O-])c1[nH]nc2c1CCc1ccccc1-2 | 3.05 ± 1.7 |
| Cc1ccc(O)c(NC(=O)c2cc(-c3ccco3)on2)c1 | 19 ± 4.5 |

| Compound | XBP1-RLuc splicing reporter activation |
| --- | --- |
| O=C(Nc1ccccc1O)c1cc2ccccc2o1 | 7.88 ± 0.66 |
| COc1ccc(/C=C/c2nc3cc([N+](=O)[O-])ccc3s2)cc1O | 4.47 ± 0.66 |
| Cc1ccc(C(=O)Nc2sc3c(c2C#N)CCC3)cc1 | 4.62 ± 0.97 |
| Cc1ccc(C)c(/C=N/Nc2nncc3ccccc23)c1 | 5.57 ± 0.69 |
| CC(=O)Nc1ccc2nc(-c3ccc(OC(C)=O)cc3)sc2c1 | 21.7 ± 1 |
| CCN(CC)c1ccc(NC(=O)c2cccc(OC)c2)cc1 | 0.922 ± 1.9 |
| CCCCCOc1ccc(N/C(N)=N/c2nc(C)cc(C)n2)cc1 | 159 ± 6.3 |
| Nc1nc(Nc2ccc(Cl)cc2)nc2ccccc12 | 8.65 ± 0.74 |
| CCOc1cccc(C(=O)Nc2ccc(-c3nc4ccc(C(=O)c5ccccc5)cc4[nH]3)cc2)c1 | 94 ± 5 |
| CCCCCCOc1ccc(/C(C)=N/NC2=NCCN2)cc1[N+](=O)[O-] | 15 ± 0.76 |
| O=C(Nc1ccc(O)cc1)c1ccc2ccccc2c1 | 6.41 ± 0.68 |
| N#C/C(=C/c1ccc(O)c(O)c1)c1nc2ccccc2s1 | 19.7 ± 0.5 |
| Cc1ccc2nc(/C(C#N)=C/c3ccc(O)cc3)[nH]c2c1 | 13.8 ± 1.6 |
| CS(=O)(=O)c1ncc(Cl)c(C(=O)C(C#N)c2nc3ccccc3s2)n1 (stereo not given) | 19.5 ± 4.9 |
| COc1cccc(C(=O)Nc2sc3c(c2C#N)CC(C)CC3)c1 (stereo not given) | 3.54 ± 0.93 |
| CN1C(=O)/C(=C\c2ccc(O)c(O)c2)SC1=S | 13.9 ± 1.8 |
| Cc1ccc(-c2csc(Nc3ccc(O)cc3)n2)cc1 | 21.3 ± 2.7 |
| COc1ccc(/C=N/NC(=O)c2cccc(F)c2)cc1Br | 1.01 ± 0.87 |
| N#Cc1c(NC(=O)/C=C/c2ccco2)sc2c1CCCC2 | 11.3 ± 1.3 |
| Cc1ccc2nc(/C(C#N)=C\c3cc(Cl)cc4c3OCOC4)[nH]c2c1 | 12.1 ± 2.3 |
